HCMV antiviral: blocks human cytomegalovirus replication. HFF cells, HCMV-luciferase reporter, 72 h; stronger effect = lower value. activity change, negative = inhibition, % at 57.5 µM. 410,000 tested, 4.5% active. AID 1259415; in the data active = activity change below about -60%; inconclusive = no clear call, values can overlap the other calls; inactive = above about -39%
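After 16 h attachment at 37C, HFF cells received test compound and HCMV-luciferase (1 PFU/cell); reporter luminescence read 72 h later, data normalized against buffer-only and known inhibitor Salinomycin.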
FMDV inh: foot and mouth disease virus antiviral activity | FMDV antiviral cell-based qHTS | AID 1159524 | Potency, µM (titrated, usually from 57.9 µM), actives largely listed as inhibitors | 410,000 tested, 1.2% active; calls by dose curve; tested in HEK293T cells; note: read-out not given here; nearly all actives have a fitted effect of over 45% in size
Marburg entry inh: blocks Marburg virus binding to or entry into cells | Marburg virus pseudotyped entry inhibition, cell reporter | Potency, µM (series often up to 37.8 µM), most hits filed as inhibitors | 300,000 tested, 1.8% active | AID 540276; calls by dose curve; tested in HEK293 cells
HCV inh: blocks hepatitis C virus; 340,000 tested, 3.4% active; Huh7.5.1 HCVcc-Cre infection, luciferase reporter, 44 h; Potency, µM (doses to about 41.8 µM), usual class: inhibitors; AID 651820; active = well fitted inhibition curve with a large enough effect; inconclusive = small, poorly fitted or top-dose-only effect, or another doubt; inactive = no such curve, though single readings can be large or run the other way
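1,000 cells/well; 4 h culture; + compound; + HCVcc-Cre (~0.5 moi); 44 h; luciferase substrate, RT 15 min; read 15 sec.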
LASV entry inh: Lassa virus entry inhibition; Lassa virus pseudotype entry inhibition, cell reporter; Potency, µM (series often up to 37.9 µM), most hits filed as inhibitors; 300,000 tested, 1.2% active; calls by dose curve; tested in HEK293 cells; note: nearly all actives have a fitted effect of over 50% in size
SARS PLP yeast: inhibitors of SARS-CoV papain-like protease in yeast; S. cerevisiae expressing SARS-CoV PLpro, growth rescue; Potency, µM (series often up to 32.9 µM), most hits filed as activators; 330,000 tested, 0.19% active; AID 485353; calls by dose curve; note: nearly all actives have a fitted effect of over 55% in size
A number is an active result; 0 = inactive; ? = inconclusive; - = no result shown; + = active, no number; ! = not confirmed by another sample; [ ] = another dose, or the depositor's remark. Only some compounds are listed: those with a hit (about 8% of all), similar ones and a draw of the others.

SMILES	HCMV antiviral	FMDV inh	Marburg entry inh	HCV inh	LASV entry inh	SARS PLP yeast
COc1ccc(-n2ncc(C(=O)NCc3ccc4c(c3)OCO4)c2C2CCN(C(=O)OC(C)(C)C)CC2)cc1	0	0	-	-	?	-
N#Cc1ccc2nc(-c3ccc(CN4CCC(c5nc6ccccc6[nH]5)CC4)cc3)c(-c3ccccc3)nc2c1	0	-	-	-	-	-
Cc1nn2c(COc3ccc(NC(=O)C(C)C)cc3)nnc2c2ccccc12	0	0	0	0	?	0
Cc1nc2ccccc2c2oc(C(=O)NCCN3CCCCC3C)cc12 (stereo not given)	0	0	21µM	?	0	?
COC(=O)c1ccc([C@H]2/C(=C(\O)c3ccc(OC)cc3)C(=O)C(=O)N2Cc2ccco2)cc1	-	-	0	-	-	-
Cc1ccc(S(=O)(=O)N2CCOC23CCN(S(=O)(=O)c2c(C)cc(C)cc2C)CC3)cc1	-98.0	0	?	?	?	0
COc1cc([N+](=O)[O-])cc(/C=N/NC(=O)CSc2nnc(-c3ccccc3)n2C)c1O	-	0	0	?	0	0
COc1cccc(-n2nc(C#N)c(Cl)cc2=O)c1	-96.3	11.2µM	?	?	?	0
CCN(CC)CCNC(=O)c1ccc(NC(=O)Cc2cccc3ccccc23)cc1	0	0	11µM	?	0	0
Cc1nc(N2CCN(c3ccccn3)CC2)c2c(C)c(C(=O)N3CCN(c4ccccc4F)CC3)sc2n1	0	?	7.9µM	32µM	?	0
COc1ccc(C)c2sc(NC(=O)c3ccc(S(=O)(=O)N(C)C)cc3)nc12	0	0	-	-	0	-
CCOc1ccc(NC(=O)Cn2nc(-c3ccccc3Cl)n(CC)c2=S)cc1	-61.6	?	?	?	0	0
Oc1ccc(-c2nc(-c3ccccc3)c(-c3ccc(Br)cc3)[nH]2)cc1	-63.3	0	0	-	0	-
CCOc1ccc(C(=O)Nc2ccc(C(=O)N3CCOCC3)cc2)c(OCC)c1	0	0	0	14.1µM	0	?
COC(=O)C1=C(C)NC(C)=C(C(=O)OCCN2CCN(C(c3ccccc3)c3ccccc3)CC2)C1c1cccc([N+](=O)[O-])c1 (stereo not given)	-64	-	-	-	-	-
CN(C)CCNC(=S)Nc1ccccc1C(C)(C)C	0	0	0	0	0	0
O=C(NNC1=Nc2ccccc2SC1)c1ccccc1F	-86	0	?	14µM	?	0
COc1ccccc1NC(=O)C1CCCN(S(=O)(=O)c2cnc[nH]2)C1 (stereo not given)	0	0	-	0	-	0
CN(C(=O)c1ccc(-c2nn(C)c(=O)c3ccccc23)cc1)C1CCCCC1	0	22µM	?	?	?	0
COc1ccc(CNC(=O)OCCN2CCN(S(=O)(=O)c3ccc(C)cc3)CCC2=O)cc1	-65.2	0	?	0	0	0
CN(C(=O)CC(=O)Nc1ccc2nc3n(c(=O)c2c1)CCCCC3)c1ccccc1F	0	0	0	-	0	-
O=C(NC(C(=O)N/N=C/c1c2ccccc2cc2ccccc12)c1n[nH]c(=O)c2ccccc12)c1ccccc1 (stereo not given)	0	0	?	2.5µM	0	?
COCCNC(=O)CSc1nc2cc3c(cc2c(=O)n1CCCC(=O)NCc1ccc(OC)cc1)OCO3	-62!	0	0	0	?	0
COC(C/C=C/C(=O)[C@H](C)OCc1ccccc1)OC	-	35µM	-	0[8.37 µM]	-	-
Cc1nc2nncn2c(NCc2ccc(Cl)cc2)c1C	0	0	?	-	0	-
SMILES	HCMV antiviral	FMDV inh	Marburg entry inh	HCV inh	LASV entry inh	SARS PLP yeast
COc1ccc(CC(N)c2csc(NC(=O)C(c3ccccc3)c3ccccc3)n2)cc1 (stereo not given)	-65	0	-	-	-	-
O=C(CSc1nc2ccc(Cl)cc2[nH]1)N1CCN(C(=O)c2ccco2)CC1	-64.6	0	0	0	0	0
O=C(Nc1ccc(N2CCCC2)cc1)c1ccccc1F	0	0	?	?	0	0
Cc1cccc(N2CCN(C(=O)c3ccc4c(c3)c(C)c(C)n4C)CC2C)c1 (stereo not given)	+!	0	-	?	0	0
COc1ccc(-c2noc(CCC(=O)Nc3cc(Cl)c(OC)cc3OC)n2)cc1	0	0	?	3.98µM	0	0
Cc1nn(C(C)C)c(C)c1CN1CCC(C(=O)Nc2cccc(-c3cccc(F)c3)c2)CC1	0	0	-	10µM	-	0
Cc1ccc2[nH]c(CSc3nnc(NC(=O)c4ccccc4F)s3)cc(=O)c2c1	0	?	-	-	0	-
O=C(CN1CCN(S(=O)(=O)c2ccc(F)cc2)CC1)Nc1ccc2c(c1)OCCO2	0	0	0	0	0	0
CC(NC(=O)Cn1c(NCCO)nc2ccccc21)C1CC2CCC1C2 (stereo not given)	0	0	0	0	0	0
CCOC(=O)c1cccc(Nc2nc(-c3cccnc3)nc3ccccc23)c1	0	28.2µM	?	?	?	0
CCCCc1c(-c2ccccc2OC)ncn1CCc1ccc(OC)cc1	-64	22µM	-	-	-	-
CCCCCN1C(C(=O)c2ccccc2)=C(NC(C)=O)c2ccccc2S1(=O)=O	-70.0	0	?	-	?	-
Cc1c(C(=O)NCc2ccc3c(c2)OCO3)oc2ccc(S(=O)(=O)N3CCCCCC3)cc12	0	?	13µM	?	0	-
Fc1ccc(-c2cc(C(F)(F)F)nc(-n3cc(Cl)cn3)n2)cc1	?	0	-	?	-	0
COc1ccc(Cl)cc1NC(=O)CSc1nnc2[nH]c(=O)cc(C)n12	0	0	-	-	0	-
COc1cc2c(cc1NC(=O)c1ccc(C)c([N+](=O)[O-])c1)oc1ccccc12	0	0	?	?	0	0
Cc1cccc(C(=O)N2CCc3cc(-c4nc(NC(=O)Cn5nnc6ccccc6c5=O)sc4C)ccc32)c1	-	-	0	0	0	0
CC(C)NC(=O)c1sc2ncccc2c1-n1cccc1	0	0	-	-	?	-
Nc1ccc(C(=O)OCCCc2nc3cc4ccccc4cc3[nH]2)cc1	?	0	-	0	-	0
O=C1[C@H]2[C@H]3[C@H](O)[C@H](O)C/C(=N/OCc4ccccc4)[C@@H]3CC[C@@H]2C(=O)N1Cc1ccc2c(c1)OCO2	-	-	0	-	-	-
CCC1CN(CCNC(=O)c2cccnc2OC)Cc2cc(OC)ccc2O1 (stereo not given)	-	0	-	-	-	-
Cc1ccc(NC(=O)Nc2cn(CC(C)C)c(=O)c3ccccc23)cc1N(C)C	0	0	-	-	0	-
O=C(CSc1nc(=O)[nH]c2c1CCCC2)Nc1ccc(Cl)c(Cl)c1	0	0	-	-	0	-
COc1ccc(C2CC(=O)c3cc(-c4nc(-c5cccc([N+](=O)[O-])c5)cs4)c(=O)n(-c4ccc(C)c(C)c4)c3C2)cc1 (stereo not given)	0	0	0	-	0	-
COc1ccc(C(=O)Nc2ccc(Cl)cc2C(=O)N2CCCC(C)C2)cc1 (stereo not given)	-100	0	0	?	0	0
Cc1nc2ccccc2c2oc(C(=O)NCC3COc4ccccc4O3)cc12 (stereo not given)	?	?	?	10µM	21µM	0
N#Cc1nc(-c2cccc3ccccc23)oc1NCCN1CCCCC1	0	0	?	11.2µM	0	0
COc1cnc(-c2ccccn2)nc1N(C)c1ccccc1	-98	0	?	10µM	?	0
